Screening results deposited in PubChem by National Center for Advancing Translational Sciences (NCATS).
Pf growth 48h – Primary qHTS for delayed death inhibitors of the malarial parasite plastid, 48 hour incubation | Potency, µM (highest dose often 28.7 µM), actives largely listed as inhibitors | P. falciparum luciferase growth in erythrocytes, 48 h | actives 5.9% (n = 310,000)
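Parasite viability was followed by luminescence of a genomically integrated firefly luciferase. Cultures held 0.1% parasitemia at 2% hematocrit (final), incubated under 5% CO2 at 37 C.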
Pf growth 96h – Primary qHTS for delayed death inhibitors of the malarial parasite plastid, 96 hour incubation | actives 6.9% (n = 320,000) | P. falciparum luciferase reporter growth, 96 h | Potency, µM (top dose mostly 28.7 µM), hits mostly inhibitors
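Two parasite generations (96 h, 37 C, 5% CO2) of compound exposure in infected erythrocytes (0.05% parasitemia, 2% hematocrit). Luciferase-reporter P. falciparum; decreased luminescence indicates inhibited growth, aimed at apicoplast-acting delayed death.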
Lassa entry inh – qHTS for Inhibitors of binding or entry into cells for Lassa Virus; Lassa virus pseudotype entry inhibition, cell reporter; Potency, µM (highest dose often 37.9 µM), actives largely listed as inhibitors; actives 1.2% (n = 300,000); AID 540256, 2011; calls by dose curve; tested in HEK293 cells; further: nearly all actives have a fitted effect of over 50% in size
Cycloheximide cs – Cycloheximide Counterscreen for Small Molecule Inhibitors of Shiga Toxin; cell reporter, cycloheximide protein synthesis inhibition counterscreen; max response, %; actives 12% (n = 300,000); in the data active means max response mostly above about 13%, no sharp cut-off; inactive means mostly below about 14%; further: read at 38.3 µM for the half of the compounds with a filed dose
MARV entry inh – qHTS for inhibitors of binding or entry into cells for Marburg Virus; Marburg virus pseudotyped entry inhibition, cell reporter; Potency, µM (top dose mostly 37.8 µM), most hits filed as inhibitors; actives 1.8% (n = 300,000); AID 540276, 2011; calls by dose curve; tested in HEK293 cells
Shiga inhibitor – A qHTS for Small Molecule Inhibitors of Shiga Toxin; Vero cells, Shiga toxin protein synthesis inhibition reporter; inhibition, % at 38.7 µM; actives 9.2% (n = 290,000); AID 2315, 2010; in the data active means inhibition mostly above about 28%, no sharp cut-off; inactive means mostly below about 43%
Numbers stand for hits; n = inactive; u = inconclusive; x = no result shown; + = active, no number; ! = a repeat was not active. Compounds with a hit are over-represented: about 19% of the library has one in this group of screens. Unless noted, the call rests on the fitted dose curve; in most records, active means well fitted inhibition curve with a large enough effect; inconclusive means small, poorly fitted or top-dose-only effect, or another doubt; inactive means no such curve, though single readings can be large or run the other way.

SMILES | Pf growth 48h | Pf growth 96h | Lassa entry inh | Cycloheximide cs | MARV entry inh | Shiga inhibitor
Cc1cccc(N2CCN(C(=O)CCNS(=O)(=O)c3cccs3)CC2C)c1 (stereo not drawn) | n | n | x | 15.6 | n | 65.5
CN1C(=O)/C(=C/c2ccc(N3CCCCCC3)o2)C(=O)NC1=S | n | n | u | 40 | u | 64
CCS(=O)(=O)N1CCC(C(=O)NCc2ccc(F)cc2Cl)CC1 | n | u | n | n | u | n
COc1ccc(-n2c(N)cc(=O)nc2SCC(=O)NC2CCCCC2)cc1 | x | x | n | x | u | x
Cc1cc(N2CCN(C)CC2)nc2ccc(NC(=S)N3CCC4(CC3)OCCO4)cc12 | 4.1µM | 12µM | u | n | n | n
COc1ccc(NC(=O)/C(=C/c2ccc3c(c2)OCO3)NC(C)=O)cc1 | n | n | n | 72 | n | +
CCOc1ccc2oc(C(=O)NCC(c3ccco3)N(C)C)c(C)c2c1 (stereo not drawn) | n | u | u | x | n | x
Cc1cc(Cl)c2oc(C(=O)N3CCCCC3CCN3CCCC3=O)c(C)c2c1 (stereo not drawn) | n | u | x | n | x | n
Cc1ccc2oc(-c3cccc(NC(=O)Cn4cnc5c(=O)n(C)c(=O)n(C)c54)c3)nc2c1 | n | n | x | 34 | x | 137
COc1ccc(N(C(=O)c2snc(C(N)=O)c2N)C(C(=O)NC2CCCC2)c2cc(OC)ccc2OC)c(OC)c1 (stereo not drawn) | 1.85µM | n | n | n | u | n
c1ccc(-c2nnc(CSc3nc4ccccc4[nH]3)o2)cc1 | x | n | n | n | n | n
COc1cccc(S(=O)(=O)NCc2ccc(C(=O)Nc3ccc(Cl)c(Cl)c3)cc2)c1 | x | u | n | n | u | n
Cc1cc(NC(=O)CCC(=O)N(C2CC2)C2(C(=O)NC3CCCC3)CCC(C)CC2)no1 (stereo not drawn) | u | u | n | n | n | n
COc1cc(NC(=O)Cn2c(=O)n(CC3CCC(C(=O)NCCc4ccccc4)CC3)c(=O)c3ccccc32)cc(OC)c1 (stereo not drawn) | x | x | n | x | u | x
O=C(CSc1nnnn1-c1ccccc1Cl)Nc1ccc2c(c1)OCCO2 | n | n | x | 46 | n | 84
Cc1cc(C)c(NC(=O)c2ccc3nc(C(C)C)oc3c2)c(C)c1 | x | x | n | x | x | x
CSc1nsc(SCC(=O)NCc2ccccc2)n1 | n | u | n | n | n | n
Cc1nccn1-c1c2c(c(C#N)c3nc4ccccc4n13)CCCC2 | x | x | n | x | n | x
COc1ccc2c(c1OC)C(=O)OC2Nc1nc(-c2cccc([N+](=O)[O-])c2)cs1 (stereo not drawn) | n | n | n | 57 | n | 43
O=C(COC(=O)Cc1cccc(C(F)(F)F)c1)Nc1cccc2ccccc12 | n | n | n | n | u | n
CC1(C)O[C@@H]2C[C@H]3[C@H]4C[C@H](F)C5=CC(=O)CC[C@]5(C)[C@@H]4[C@H](O)C[C@]3(C)[C@]2(C(=O)CO)O1 | n | n | x | x | x | x
CCCCCn1ncc2c3sc(C)cc3n(C)c2c1=O | x | x | x | 32 | x | 91
COc1cccc(COC(=O)CCNC(=O)c2ccc(Br)cc2)c1OC | n | n | n | x | n | x
CCOC(=O)C1(C)NC(c2ccco2)C2C(=O)N(CC)C(=O)C21 (stereo not drawn) | n | 2.9µM | x | n | x | n
COc1ccc(C(=O)COC(=O)C2CCN(S(=O)(=O)c3cccc4cccnc34)CC2)cc1 | n | n | n | n | n | n
SMILES | Pf growth 48h | Pf growth 96h | Lassa entry inh | Cycloheximide cs | MARV entry inh | Shiga inhibitor
CCOc1c(/C=C(\C#N)C(N)=O)c2ccccc2n1CC | n | 13.1µM | n | n | u | n
CC1(C)Cc2c(sc3ncnc(NNC(=S)NCc4ccccc4)c23)CO1 | n | u | 0.12µM | n | u | n
CC1=C(C(=O)Nc2ccccc2C)C(c2ccc(C)o2)n2c(s/c(=C/c3ccccc3)c2=O)=N1 (stereo not drawn) | 2.94µM | x | n | n | u | n
CC(C)NCC(O)COc1ccc(CCOCC2CC2)cc1 (stereo not drawn) | 13.5µM! | 3.38µM! | n | n | u | n
CC(C)Oc1ccc(CNS(=O)(=O)c2csc(C(N)=O)c2)cc1 | 6.6µM | n | n | n | x | n
Nc1nc(NC(=O)c2ccco2)nn1-c1ccccc1 | n | n | n | 35 | u | 79
Cc1cc(C)n(-c2nc(NCc3cccnc3)c3c4c(sc3n2)COC(C)(C)C4)n1 | x | x | n | 22 | u | n
CCOC(=O)Nc1ccc2c(c1)N(C(=O)CN)c1ccccc1CC2 | 12µM | u | x | n | x | n
Cc1ccc(C(=O)O)cc1NC(=S)NC(=O)c1ccc(-c2ccc(Cl)cc2)o1 | n | n | x | n | x | n
Cn1cc(/C=C/C(=O)N2CCCC(C(=O)c3cccc(C(F)(F)F)c3)C2)cn1 (stereo not drawn) | n | 4.1µM | u | n | n | n
CN(C)CCn1c(SCc2ccccc2C#N)nc2c(sc3ccccc32)c1=O | u | 6.6µM | x | n | x | n
COc1cc(OC)c2c(C)cc(=O)oc2c1C(CCN1CCOCC1)c1ccc2c(c1)OCO2 (stereo not drawn) | u | u | x | n | x | n
